# Measurements: PubChem BioAssay (Tox21)
# Calls of active or inactive are those of the source. The call rests on the fitted dose curve.
# Target: Acetylcholinesterase (Homo sapiens) (UniProt P22303)
# Experiment: Acetylcholinesterase (AChE) small molecule antagonists: enzyme-based qHTS assay with human liver microsomes (AID 1347399); further: nearly all actives have a fitted effect of over 60% in size
# Details: Potency: qHTS inhibition; outcome: qHTS inhibition; series mostly up to 115 µM; activity change, negative = inhibition: at the top concentration
# How it was run: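 Recombinant human AChE (50 mU/mL in the enzyme mix) and human liver microsomes (0.25 mg/mL final) were preincubated with compound and NADPH (0.25 mg/mL final) for 30 min at 37 C. Acetylthiocholine/DTNB was then added; thiocholine was read colorimetrically after 10 min at room temperature.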
# On the % scale 0 is the no-effect control and ±100 the full control effect.
# Sequence of Acetylcholinesterase (Homo sapiens) (P22303 whole entry, looked up): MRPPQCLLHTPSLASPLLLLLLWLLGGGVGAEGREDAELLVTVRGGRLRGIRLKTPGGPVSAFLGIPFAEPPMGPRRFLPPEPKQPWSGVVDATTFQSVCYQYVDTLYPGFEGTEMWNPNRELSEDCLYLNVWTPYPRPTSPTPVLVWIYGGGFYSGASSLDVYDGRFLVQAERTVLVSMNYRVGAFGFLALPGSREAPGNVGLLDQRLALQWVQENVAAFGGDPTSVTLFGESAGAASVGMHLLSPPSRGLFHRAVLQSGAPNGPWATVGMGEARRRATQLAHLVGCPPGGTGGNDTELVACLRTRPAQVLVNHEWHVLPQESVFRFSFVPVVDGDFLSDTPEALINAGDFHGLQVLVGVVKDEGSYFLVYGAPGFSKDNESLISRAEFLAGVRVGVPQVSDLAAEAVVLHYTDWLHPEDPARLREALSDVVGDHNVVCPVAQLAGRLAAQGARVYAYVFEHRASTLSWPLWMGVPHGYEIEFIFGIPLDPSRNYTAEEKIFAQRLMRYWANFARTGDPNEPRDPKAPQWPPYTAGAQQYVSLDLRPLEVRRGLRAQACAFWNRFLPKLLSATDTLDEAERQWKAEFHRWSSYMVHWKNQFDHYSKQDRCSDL
row,Structure (SMILES),"activity change, negative = inhibition"
1,CC(C)C1CCC(O)CC1 (stereo unspecified),-3.12% (inactive)
2,N[C@@H](CSCCCO)C(=O)O,-0.67% [at 23.6 µM] (inactive)
3,Oc1ccc(C2(c3ccc(O)cc3)CC3CC2C2CCCC32)cc1 (stereo unspecified),-2.55% (inactive)
4,CN(C)CCOC(c1ccc(Cl)cc1)c1ccccn1 (stereo unspecified),0.712% [at 53 µM] (inactive)
5,FC1(F)C(F)(F)C(F)(F)C2(F)C(F)(C1(F)F)C(F)(F)C(F)(F)C1(F)C(F)(F)C(F)(F)C(F)(F)C(F)(F)C12F (stereo unspecified),-0.153% (inactive)
6,CCCCCC=CCC=CCCCCCCCC(=O)OCC,-0.295% [at 53 µM] (inactive)
7,Cc1ccc(O)c(N)c1,0.508% (inactive)
8,CCN1CCC[C@H]1CNC(=O)c1c(OC)ccc(Br)c1OC,-0.93% [at 53 µM] (inactive)
9,OCCN1CCN(CC/C=C2/c3ccccc3Sc3ccc(C(F)(F)F)cc32)CC1,-0.443% [at 53 µM] (inactive)
10,C[n+]1cc2c3c(ccc2c2ccc4cc5c(cc4c21)OCO5)OCO3,-3.24% [at 23.6 µM] (inactive)
11,CCCCCCOC(=O)C(C)CC (stereo unspecified),-1.03% (inactive)
12,O=[N+]([O-])c1cccc(I)c1,-1.89% (inactive)
13,Cc1ccc(NC(=O)c2ccc(CN3CCN(C)CC3)cc2)cc1Nc1nccc(-c2cccnc2)n1,0.508% [at 53 µM] (inactive)
14,O=S(=O)(O)c1ccc(N=Nc2c(O)ccc3ccccc23)cc1,5.28% (inactive)
15,CN(C)CCN1C(=O)c2ccccc2N(C)c2ccccc21,-0.0099% [at 53 µM] (inactive)
16,CSc1ccc2c(c1)C(N1CCN(C)CC1)Cc1ccccc1S2 (stereo unspecified),1.04% [at 53 µM] (inactive)
17,O=C(O)/C=C(\CC(=O)O)C(=O)O,0.294% [at 53 µM] (inactive)
18,COc1c(N2CCNC(C)C2)c(F)cc2c(=O)c(C(=O)O)cn(C3CC3)c12 (stereo unspecified),-1.84% [at 53 µM] (inactive)
19,C[C@H](CCC(=O)O)[C@H]1CC[C@H]2[C@@H]3[C@H](O)C[C@@H]4C[C@H](O)CC[C@]4(C)[C@H]3C[C@H](O)[C@]12C,-0.882% [at 53 µM] (inactive)
20,O=C(O)c1cccc(C(F)(F)F)c1,-0.634% (inactive)
21,O=[N+]([O-])c1ccc(Cl)cc1Cl,-2.24% (inactive)
